# PubChem BioAssay (NCI)
# Several values for one entry are separate records, joined by “and”; a condition that tells them apart may be missing. Identical values can stand only once. About 83,000 compounds went through this panel and 20% of them were active in at least one assay; those are over-represented in the sample as a whole.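 Single-concentration screen, 48 h exposure, 96-well plates. Endpoint: percent growth. Below 10 = active.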 Activity calls are given as the source filed them.
# How the values were obtained:
# Assay in all cases: NCI-60 one-dose screen, 48 h (100 = growth as untreated, 0 = no growth, -100 = all killed)
# Settings in all cases: 10 µM unless noted
# [1] = tested on: NCI-H23 lung
# [2] = tested on: NCI-H226 lung
# [3] = tested on: NCI-H322M lung
# [4] = tested on: HOP-62 NSCLC
# [5] = tested on: NCI-H460 lung
# [6] = tested on: HOP-92 NSCLC
# [7] = tested on: NCI-H522 lung
# [8] = tested on: A549/ATCC NSCLC
# [9] = tested on: 786-0 renal
# [10] = tested on: COLO 205 colon
SMILES,growth [1],growth [2],growth [3],growth [4],growth [5],growth [6],growth [7],growth [8],growth [9],growth [10]
Cc1ccc(-c2nc3nc(-c4ccc(F)cc4)nc(N4CCCNCC4)c3o2)cc1,-79.2% (active),112% (inactive),-99% (active),-62.2% (active),-83.2% (active),-57.6% (active),-65.2% (active),-82.4% (active),-86.4% (active),-77.6% (active)
O=C1/C(=C/c2ccccc2)CN(C(=O)C(Cl)Cl)C/C1=C\c1ccccc1,-56.5% (active),95.6% (inactive),37.4% (inactive),75.2% (inactive),-29.7% (active),41.8% (inactive),-0.507% (active),20.8% (inactive),-15.8% (active),-1.12% (active)
CC(=O)Nc1c(I)c(NC(C)=O)c(I)c(C(=O)O)c1I,110% (inactive),97.4% (inactive) and 113% (inactive),102% (inactive) and 101% (inactive),112% (inactive) and 97.9% (inactive),109% (inactive) and 103% (inactive),94.3% (inactive),102% (inactive) and 24.5% (inactive),105% (inactive),97.3% (inactive) and 114% (inactive),115% (inactive) and 119% (inactive)
N#CC(Cc1cccc2ccccc12)c1cc2ccccc2[nH]1 (stereo not given),85% (inactive),83.1% (inactive),84.8% (inactive),78.4% (inactive),99.8% (inactive),55.6% (inactive),75.5% (inactive),89.5% (inactive),95.3% (inactive),105% (inactive)
CCCCSc1ccc2nc(-c3ccc(OCCCN=C(N)N)cc3)cn2c1,63.7% (inactive),72.3% (inactive),90.7% (inactive),86.4% (inactive),43.7% (inactive),43.1% (inactive),53.8% (inactive),83.8% (inactive),39.4% (inactive),51.1% (inactive)
CC1=CC(C)(C)NC(=S)N1c1ccc(Cl)cc1,101% (inactive) and 99% (inactive),99% (inactive) and 103% (inactive),98.2% (inactive),108% (inactive) and 102% (inactive),101% (inactive) and 112% (inactive),114% (inactive),93.7% (inactive) and 92.4% (inactive),98% (inactive) and 104% (inactive),99.8% (inactive) and 97.7% (inactive),109% (inactive) and 100% (inactive)
COc1cccc(NC(=O)c2sc3nc(C)c(C(O)c4ccccc4)cc3c2N)c1 (stereo not given),22.9% (inactive),55% (inactive),49.7% (inactive),32.5% (inactive),4.01% (active),58.6% (inactive),0.582% (active),22.4% (inactive),34.4% (inactive),5.41% (active)
O=c1cc(N/N=C/c2ccc(F)cc2)c2cc(Cl)ccc2[nH]1,85.3% (inactive),76.1% (inactive),95.2% (inactive),95% (inactive),102% (inactive),-48.3% (active),72.8% (inactive),89.3% (inactive),89.5% (inactive),96.2% (inactive)
N#Cc1ccccc1OCC(=O)Nc1nc2c(s1)COc1ccccc1-2,99.3% (inactive),93.2% (inactive),102% (inactive),105% (inactive),107% (inactive),106% (inactive),103% (inactive),98.9% (inactive),102% (inactive),105% (inactive)
COc1ccc(CN2CCc3c(Cl)nc(N)nc3C2=O)c(OC)c1,-62.1% [100 µM] (active),5.05% [100 µM] (active),14.9% [100 µM] (inactive),40% [100 µM] (inactive),1.6% [100 µM] (active),-15.2% [100 µM] (active),15.7% [100 µM] (inactive),35.4% [100 µM] (inactive),19.6% [100 µM] (inactive),-48.6% [100 µM] (active)
Clc1ccc(Nc2nc(Nc3ccc(Cl)cc3)nc(Nc3ccc(-c4cc(-c5cccc(Cl)c5)on4)cc3)n2)cc1,88.1% (inactive),99.9% (inactive),85.2% (inactive),115% (inactive),96.1% (inactive),60.4% (inactive),88.5% (inactive),91.3% (inactive),94.6% (inactive),90.9% (inactive)
Cc1ccc(-c2nc(SCC(=O)c3ccc(C#N)cc3)[nH]c(=O)c2C#N)cc1,105% (inactive),110% (inactive),106% (inactive),103% (inactive),115% (inactive),108% (inactive),82.1% (inactive),98.4% (inactive),96.1% (inactive),88.9% (inactive)
COc1ccccc1/C=C1\COc2ccc(O)cc2C1=O,101% (inactive),102% (inactive),104% (inactive),101% (inactive),93.3% (inactive),103% (inactive),24.6% (inactive),84.6% (inactive),97.2% (inactive),87.6% (inactive)
CCCO/N=C/c1ccccn1,105% (inactive) and 96.6% (inactive),99.2% (inactive) and 100% (inactive),112% (inactive),104% (inactive) and 88.2% (inactive),105% (inactive) and 109% (inactive),105% (inactive),94.8% (inactive) and 87.3% (inactive),97.5% (inactive) and 104% (inactive),107% (inactive) and 101% (inactive),112% (inactive) and 108% (inactive)
Clc1cccc(Nc2ncnc3ccc(-c4cncc(-n5cnnn5)c4)cc23)c1,80% (inactive),73% (inactive),15.2% (inactive),83% (inactive),81.6% (inactive),21.7% (inactive),49.2% (inactive),55.7% (inactive),42.9% (inactive),87.9% (inactive)
COC(=O)N/N=C/c1c[n+]([O-])c2ccccc2[n+]1[O-],98.6% (inactive),109% (inactive),98.3% (inactive),22.7% (inactive),105% (inactive),96.5% (inactive),92.9% (inactive),93.1% (inactive),93.8% (inactive),-45.4% (active)
O=C(NCCCN1CCCCC1)c1ccc(-c2nc3ccc4[nH]ncc4c3c3c2CCCC3)cc1,49.3% (inactive),63.8% (inactive),51.7% (inactive),47.6% (inactive),24.9% (inactive),46.2% (inactive),42.8% (inactive),26.6% (inactive),44.3% (inactive),60.9% (inactive)
COc1ccc(-c2cc3cnc4ccccc4c3oc2=O)cc1,94.4% (inactive),103% (inactive),94.5% (inactive),105% (inactive),104% (inactive),73.5% (inactive),97.4% (inactive),101% (inactive),89% (inactive),103% (inactive)
COc1cc(/C=N/NC(=O)CCN2c3ccccc3Sc3ccccc32)cc(OC)c1OC,71.8% (inactive),79.3% (inactive),83.2% (inactive),101% (inactive),95.8% (inactive),61.5% (inactive),70.3% (inactive),79% (inactive),96.8% (inactive),105% (inactive)
O=C1N=c2ccccc2=C1c1sc(=S)n(C2CC(=O)N(c3ccc(Cl)cc3)C2=O)c1O (stereo not given),99.2% (inactive),92% (inactive),104% (inactive),93.2% (inactive),102% (inactive),98.6% (inactive),97.1% (inactive),107% (inactive),102% (inactive),118% (inactive)
CCCCCCCCCCCCCCCC[N+](C)(C)CCN(Cc1ccc(OC)cc1)c1ncccn1,41.5% (inactive),48.3% (inactive) and 60.2% (inactive),-81.8% (active) and 74.2% (inactive),-100% (active) and 65.2% (inactive),-84.1% (active) and 67.4% (inactive),-66.1% (active) and 15.6% (inactive),-91.2% (active) and 23.4% (inactive),-86.1% (active) and 54.4% (inactive),-33.7% (active) and 61.9% (inactive),-100% (active) and 33.1% (inactive)
Nc1ccc(-c2nc3ccc4[nH]ncc4c3c3c2CCCC3)cc1F,19.7% (inactive),42.2% (inactive),41.3% (inactive),23.1% (inactive),24.8% (inactive),55.4% (inactive),22.5% (inactive),11.7% (inactive),37% (inactive),12.4% (inactive)
BrC1=C(Br)C(Br)(Br)C(Br)=C1Br,93% (inactive),91.7% (inactive),107% (inactive),101% (inactive),102% (inactive),105% (inactive),-15.2% (active),95.2% (inactive),82.4% (inactive),69.6% (inactive)
O=C1Nc2ccccc2/C1=C/c1cccn1CCCCCn1c2ccccc2c(=O)c2ccccc21,69.6% (inactive),70% (inactive),98.8% (inactive),58.3% (inactive),95.9% (inactive),65.5% (inactive),66.3% (inactive),81.4% (inactive),105% (inactive),56.2% (inactive)
Cc1c(C(C)(C)O)cn2ncnc(Oc3ccc(NC(=O)Nc4ccc(Cl)c(C(F)(F)F)c4)cc3)c12,23.6% (inactive),65.5% (inactive),56.7% (inactive),65.4% (inactive),13.1% (inactive),4.28% (active),11.6% (inactive),32.8% (inactive),26.5% (inactive),45.6% (inactive)
Cc1ccc2[nH]c(=S)[nH]c(=O)c2c1,100% (inactive),102% (inactive),102% (inactive),99.4% (inactive),106% (inactive),93.4% (inactive),94.7% (inactive),98.9% (inactive),94.9% (inactive),117% (inactive)
